Measurements as given in PubChem BioAssay (NCI).
This is part of a sample that, as a whole, favours compounds with a hit. Of some 83,000 tested, about 20% had one in any assay.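 96-well plates, one dose, 48 hours. Percent growth reported; active if below 10.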 Unmarked numbers belong to inactive results. The source made the active and inactive calls.

Legend:
Experiment in all cases: NCI-60 one-dose screen, 48 h (100 = growth as untreated, 0 = no growth, -100 = all killed)
Conditions in all cases: 10 µM unless noted
[1] = system: NCI-H23 lung
[2] = system: NCI-H226 lung
[3] = system: NCI-H322M lung
[4] = system: HOP-62 NSCLC
[5] = system: NCI-H460 lung
[6] = system: HOP-92 NSCLC
[7] = system: NCI-H522 lung
[8] = system: A549/ATCC NSCLC
[9] = system: 786-0 renal
[10] = system: COLO 205 colon
[11] = system: DU-145 prostate
[12] = system: K-562 leukemia
[13] = system: MALME-3M melanoma
[14] = system: MDA-MB-231 breast
[15] = system: RXF 393 renal
[16] = system: SF-268 CNS
[17] = system: SF-295 CNS
[18] = system: SF-539 CNS
[19] = system: UACC-257 melanoma
[20] = system: M14 melanoma

`N#Cc1c(-c2ccccc2)cc(-c2ccccc2)n(CCCCCC(=O)Nc2ccccc2N)c1=O` showed a growth [1] of 81.2%, a growth [2] of 69.9% and a growth [3] of 81.5%. For the same molecule, the growth [4] was 82.3%, the growth [5] was 50.9% and the growth [6] was 51.9%. The growth [7] was 55.8%, the growth [8] was 71.2% and the growth [9] was 57.6%. The growth [10] was 84%, the growth [11] was 72.6% and the growth [12] was 46.3%. The growth [13] was 76.8%, the growth [14] was 64.1% and the growth [15] was 39%. For the same molecule, the growth [16] was 64.3%, the growth [17] was 95.9% and the growth [18] was 72.9%. For the same molecule, the growth [19] was 78.6% and the growth [20] was 80.1%.
With `CN(C)CC(=O)Nc1ccc2ncnc(Nc3ccc(Oc4cccc(C(F)(F)F)c4)c(Cl)c3)c2c1` the growth [1] was 75.9%, the growth [2] was 80.7% and the growth [3] was 45.3%. The growth [4] was 76.5%, the growth [5] was 8.52% (active) and the growth [6] was 37.9%. It also gave a growth [7] of 67.7%, a growth [8] of 47.5% and a growth [9] of 59.4%. The growth [10] was 35.9%, the growth [11] was 48.2% and the growth [12] was 3.41% (active). For the same molecule, the growth [13] was 69.7%, the growth [14] was 49.1% and the growth [15] was 50.6%. For the same molecule, the growth [16] was 61.3%, the growth [17] was 90.3% and the growth [18] was 90.8%. It also gave a growth [19] of 85.6% and a growth [20] of 59.5%.
Molecule `O=C1NCCC12CCN(c1c(Cl)cncc1-c1ccc(O)cc1)CC2` has a growth [1] of 100%, a growth [2] of 83.9% and a growth [3] of 103%. It also gave a growth [4] of 112%, a growth [5] of 104% and a growth [6] of 114%. It also gave a growth [7] of 78%, a growth [8] of 94.6% and a growth [9] of 100%. It also gave a growth [10] of 105%, a growth [11] of 108% and a growth [12] of 97.9%. For the same molecule, the growth [13] was 117%, the growth [14] was 102% and the growth [15] was 87.9%. The growth [16] was 82.5%, the growth [17] was 101% and the growth [18] was 83.7%. It also gave a growth [19] of 86.7% and a growth [20] of 114%.
`Cn1c(-c2ccc(Br)cc2)c(O)c(=O)c2c(F)cccc21` gave a growth [1] of 48.4%, a growth [2] of 62.9% and a growth [3] of 53.5%. For the same molecule, the growth [4] was 34%, the growth [5] was 20.5% and the growth [6] was 137%. For the same molecule, the growth [7] was 54%, the growth [8] was 45.9% and the growth [9] was 42.7%. For the same molecule, the growth [10] was 7.68% (active), the growth [11] was 54.4% and the growth [12] was 100%. It also gave a growth [13] of 55.2%, a growth [14] of 54.5% and a growth [15] of 66.1%. The growth [16] was 47%, the growth [17] was 48.4% and the growth [18] was 57.4%. It also gave a growth [19] of 71.4% and a growth [20] of 50.6%.
In the case of `CCOC(=O)c1ccc2[nH]c(O)c(C(=Nc3ccc(N(C)C(=O)CN4CCN(C)CC4)cc3)c3ccccc3)c2c1`, the growth [1] is reported as -59.3% (active), the growth [2] is reported as 15.5% and the growth [3] is reported as 11.7%. For the same molecule, the growth [4] was -5.97% (active), the growth [5] was -27.1% (active) and the growth [6] was 30.3%. For the same molecule, the growth [7] was -48.8% (active), the growth [8] was -20.5% (active) and the growth [9] was -95% (active). For the same molecule, the growth [10] was -56.3% (active), the growth [11] was -9.05% (active) and the growth [12] was -20.8% (active). For the same molecule, the growth [13] was -88.9% (active), the growth [14] was -72.3% (active) and the growth [15] was -97.7% (active). For the same molecule, the growth [16] was 7.68% (active), the growth [17] was -6.29% (active) and the growth [18] was -91.1% (active). The growth [19] was -55.4% (active) and the growth [20] was -78.5% (active).
Work on `COc1ccc(-c2csc(NC(=O)CSc3nc(-c4ccccc4)cc(=O)[nH]3)n2)cc1` yielded a growth [1] of 51%, a growth [2] of 78.7% and a growth [3] of 90.1%. The growth [4] was 50.7%, the growth [5] was 78.7% and the growth [6] was 90.2%. It also gave a growth [7] of 58%, a growth [8] of 64.6% and a growth [9] of 67.4%. The growth [10] was 56.6%, the growth [11] was 76.1% and the growth [12] was 42.9%. For the same molecule, the growth [13] was 60.2%, the growth [14] was 83.5% and the growth [15] was 86.5%. The growth [16] was 77.9%, the growth [17] was 53.3% and the growth [18] was 78.3%. For the same molecule, the growth [19] was 77.1% and the growth [20] was 59.1%.
For `C=C(C)[C@@H]1CC[C@]2(C(=O)NCCNCCN)CC[C@]3(C)[C@H](CC[C@@H]4[C@@]5(C)C/C(=C/c6ccncc6)C(=O)C(C)(C)[C@@H]5CC[C@]43C)[C@@H]12`, the growth [1] was 97.2%, the growth [2] was 100% and the growth [3] was 94.2%. It also gave a growth [4] of 101%, a growth [5] of 99.2% and a growth [6] of 75.5%. The growth [7] was 94.7%, the growth [8] was 99.9% and the growth [9] was 90.2%. The growth [10] was 88.9%, the growth [11] was 106% and the growth [12] was 86.4%. The growth [13] was 106%, the growth [14] was 96.7% and the growth [15] was 103%. It also gave a growth [16] of 88.5%, a growth [17] of 100% and a growth [18] of 95.1%. The growth [19] was 105% and the growth [20] was 89.8%.
